PubChem BioAssay (NCATS)
“And” between values parts separate entries of the source, which are not always exact repeats. Equal entries are not always repeated. Values without a mark were called inactive. Inconclusive results are not listed. Where a call stands in place of a potency, no number is given. The source made the active and inactive calls. Calls follow the shape of the dose curve; as a rule, active = well fitted curve in the direction sought with a large enough effect; inconclusive = small, poorly fitted or top-dose-only effect, or another doubt; inactive = no such curve, though single readings can be large; an effect the other way counts as inactive or inconclusive.

What was measured:
[1] = HPAF-II 24hr Apoptosis Induction qHTS against the NCATS CANVASS Library (AID 1347356)
Summary of the method: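 HPAF-II cells (500/well) exposed to compounds in 11-point series for 24 h at 37 degrees C; caspase-3/7 activity read by Caspase-Glo luminescence after 15 min at room temperature. Doxorubicin titration as control.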

[2] = HEK293 24hr Apoptosis Induction qHTS against the NCATS CANVASS Library (AID 1347359)
Summary of the method: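 HEK293 cells, 500 per well, exposed to an 11-point compound series for 24 hours at 37 degrees C. Caspase 3/7 activity read by Caspase-Glo luminescence (DEVD substrate) after 15 min at room temperature.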

[3] = HPAF-II 18hr Apoptosis Induction qHTS against the NCATS CANVASS Library (AID 1347360)
Summary of the method: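 Seed HPAF-II cells at 500/well in DMEM + 10% FBS, pin-transfer compounds, incubate 18 hours at 37 degrees C/5% CO2, add Caspase-Glo 3/7 reagent, wait 15 min, read luminescence.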

[4] = test system: NAD(P)H diaphorase (Clostridium kluyveri); experiment: Diaphorse counterscreen qHTS: Assay Interference Panel against the NCATS CANVASS Library (AID 1347362)
Summary of the method: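 Clostridium kluyveri diaphorase in PBS + 0.01% Tween-20 preincubated 15 min with compounds. Resazurin and NADH then added for 5 min at room temperature in the dark; resorufin fluorescence read (ex 525, em 598).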

[5] = qHTS for ATAD5 Agonist screened against the NCATS CANVASS Library (AID 1347367);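 also: luciferase reporter driven by ATAD5 which rises upon DNA damage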
Summary of the method: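 HEK293T-ATAD5 luc reporter; 2000 cells/well; 5hr settle; cpd 11-pt qHTS; 16hr 37C 5% CO2 dark; viability by CellTiter-Fluor (AFC fluorescence); then luciferase luminescence, 30min RT.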

[6] = G06 Cancer Cell Toxicity qHTS against the NCATS CANVASS Library (AID 1347368); also: nearly all actives have a fitted effect of over 60% in size; also: potency is read from the fitted curve at half-maximal effect
Summary of the method: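 G06 dog glioma cells, 500 per well, exposed 72 hr at 37C, 5% CO2 to compounds in an 11-point series. Cytotoxicity read as ATP content by CellTiterGlo luminescence.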

[7] = qHTS for ATAD5 Antagonist screened against the NCATS CANVASS Library (AID 1347370); also: nearly all actives have a fitted effect of over 65% in size; also: potency is read from the fitted curve at half-maximal effect
Summary of the method: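 HEK293T cells with stably integrated ATAD5-luciferase reporter, 2000/well, 5 h attachment; compounds plus 10 µM 5-fluorouridine, 16 h at 37 °C. Luciferase luminescence read, with CellTiter-Fluor viability read first.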

[8] = J3T Cancer Cell Toxicity qHTS against the NCATS CANVASS Library (AID 1347371); also: potency is read from the fitted curve at half-maximal effect
Summary of the method: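 J3T dog glioma cells, 500 per well, treated 72 h at 37C with compounds (11-point qHTS); viability from ATP content by CellTiterGlo luminescence; bortezomib titration as control.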

[9] = target: Nuclear receptor subfamily 1 group I member 3 (Homo sapiens) (UniProt Q14994); experiment: qHTS for Constitutive Androstane Receptor (CAR) Antagonist screened against the NCATS CANVASS Library (AID 1347372); also: potency is read from the fitted curve at half-maximal effect
Summary of the method: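 HepG2 cells stably carrying hCAR and CYP2B6-2.2kb luciferase reporter, 2500 cells/well, compound with 50 nM CITCO agonist for 24hr at 37C. ONE-Glo luminescence measured CAR activity; CellTiter-Fluor read viability.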

[10] = target: Nuclear receptor subfamily 1 group I member 3 (Homo sapiens) (UniProt Q14994); experiment: qHTS for Constitutive Androstane Receptor (CAR) Agonist screened against the NCATS CANVASS Library (AID 1347373);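 also: every well also contained 1.5 µM PK11195 alongside the test compound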
Summary of the method: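 HepG2 cells stably carrying hCAR and a CYP2B6-2.2kb luciferase reporter, treated 24hr at 37C with compounds plus 1.5uM PK11195; activation by ONE-Glo luminescence, viability by CellTiter-Fluor.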

[11] = qHTS for Hypoxia signaling pathway (HIF-1) agonists against the NCATS CANVASS Library (AID 1347375)
Summary of the method: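 HRE-bla ME-180 cells (0.5% dialyzed FBS) were pre-incubated 5 hrs at 37C, then exposed to compounds in an 11-point series for 17 hrs. Read-out was CCF4-AM beta-lactamase FRET (460/530 nm emissions), with CellTiter-Glo viability in the same wells.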

[12] = 10-beta competent E. coli microbial cell viability qHTS against the NCATS CANVASS Library (AID 1347376); also: series mostly up to about 46 µM
Summary of the method: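 10-beta competent E. coli (0.2 OD) were exposed overnight at 37C to compounds in an 11-point series. Viability was read as ATP-dependent BacTiter-Glo luminescence after 20 min at room temperature.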

[13] = qHTS for H2AX Agonists against the NCATS CANVASS Library (AID 1347378);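 also: phospho-H2AX S139 level in CHO-K1 lysates by TR-FRET emission ratio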; also: potency is read from the fitted curve at half-maximal effect
Summary of the method: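 CHO-K1, 1000 cells/well, o/n 37C; cpd several conc, 3 hr 37C, 0.76% DMSO; lyse 30 min RT; cryptate anti-pH2AX(S139) + d2 anti-H2AX, 24 hr RT; HTRF 665/620.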

[14] = Inflammasome Signaling qHTS Counterscreen: IL-1-beta AlphaLISA counterscreen against the NCATS CANVASS Library (AID 1347381);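 also: cell-free check with purified IL-1β in medium and no THP-1 cells; series mostly up to about 57 µM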
Summary of the method: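 Cell-free interference check: compounds added to medium spiked with 4 pg purified IL-1β. Anti-IL-1β acceptor beads (6 ug/mL) with 0.6 nM biotinylated antibody added for 1 h at RT, then streptavidin donor beads (24 ug/mL) for 30 min in the dark. AlphaLISA read at 680/615 nm.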

[15] = Cytotoxicity qHTS for assessment of Hepg2 cells membrane integrity screened against the NCATS CANVASS Library (AID 1347387)
Summary of the method: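 HepG2 cells (2000/well) attached overnight, then exposed 5 hr at 37C to compounds in an 11-point series (0.59 nM - 46 uM final). LDH release from damaged membranes read fluorometrically (CytoTox-ONE; 560/590 nm) after 10 min at room temperature.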

[16] = qHTS for Activators of p53 Stress Response Pathway screened against the NCATS CANVASS Library (AID 1347388)
Summary of the method: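 p53RE-bla HCT-116 cells (4000/well) were pre-incubated for 5 h, then treated with compound (11 points) for 16 h at 37C. After 2 h with CCF4, the 460/530 nm ratio gave reporter activation; CellTiter-Glo measured viability.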

[17] = qHTS assay for small molecule disruptors of mitochondrial membrane potential screened against the NCATS CANVASS Library (AID 1347389); also: nearly all actives have a fitted effect of over 60% in size; also: potency is read from the fitted curve at half-maximal effect
Summary of the method: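 HepG2 cells (2,000/well) plated overnight, then exposed to compounds in 11-point qHTS series for 1 h at 37C before 30 min Mito-MPS dye; depolarization read as fall in red aggregate (590 nm) to green monomer (535 nm) fluorescence.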

[18] = Secretion counterscreen for inhibitors of the SERCaMP assay screened against the NCATS CANVASS Library (AID 1347390);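 also: light from luciferase secreted into medium read as a measure of general secretion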; also: potency is read from the fitted curve at half-maximal effect
Summary of the method: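 SH-SY5Y-GLuc STOP cells; 4 h attach; cpds 0.001 - 77 uM (qHTS, 11 pts), 20 h 37C/5% CO2; coelenterazine in glow buffer; luminescence, 5 s exposure.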

[19] = qHTS for activators of dead-cell proteases activity screened against the NCATS CANVASS Library (AID 1347392);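 also: luminescence from protease leaking out of membrane-damaged cells cleaving impermeant substrate; rising signal means more cytotoxicity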
Summary of the method: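 HepG2 cells, 2000/well, attached 18 h at 37C, then exposed to compounds (11-point qHTS) for 5 h. Dead-cell protease release read as luminescence from cell-impermeant AAF-aminoluciferin substrate after 15 min at room temperature.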

[20] = Vero-766 cells viability qHTS against the NCATS CANVASS Library: Counterscreen for Zika virus inhibition assay (AID 1347394); also: nearly all actives have a fitted effect of over 60% in size; also: potency is read from the fitted curve at half-maximal effect
Summary of the method: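 Vero 766, no virus; 1000 cells/well; o/n attach; cpd 11-pt; 72 h, 37C, 5% CO2; CTG luminescence; cell-free media wells = 100% inhibition.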

Nuclear receptor subfamily 1 group I member 3 (Homo sapiens), sequence (Q14994 whole entry, looked up): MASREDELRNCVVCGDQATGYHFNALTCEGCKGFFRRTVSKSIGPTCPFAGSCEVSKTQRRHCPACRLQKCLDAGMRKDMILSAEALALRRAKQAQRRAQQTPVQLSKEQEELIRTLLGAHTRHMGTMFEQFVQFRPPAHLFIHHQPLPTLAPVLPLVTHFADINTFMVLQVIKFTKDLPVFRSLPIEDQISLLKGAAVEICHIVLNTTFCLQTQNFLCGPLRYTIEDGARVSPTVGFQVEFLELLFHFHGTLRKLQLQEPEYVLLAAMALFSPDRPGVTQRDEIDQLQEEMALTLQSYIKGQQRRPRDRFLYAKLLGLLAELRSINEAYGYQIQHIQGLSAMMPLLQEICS

SMILES	outcome [1]	Potency [2]	Potency [3]	Potency [4]	Potency [5]	Potency [6]	Potency [7]	Potency [8]	Potency [9]	Potency [10]	outcome [11]	outcome [12]	Potency [13]	outcome [14]	outcome [15]	Potency [16]	Potency [17]	Potency [18]	Potency [19]	Potency [20]
O=c1cc(-c2ccc(O)cc2)oc2cc(O)c([C@@H]3OC(CO)[C@H](O)[C@@H](O)[C@H]3O)c(O)c12 (stereo partly specified)	inactive	inactive	inactive	inactive	inactive	inactive	inactive	inactive	inactive	inactive	inactive	inactive	inactive	inactive	inactive	inactive	inactive	inactive	inactive	inactive
Cc1cc(C)c(O)c(C(=O)CC2CC(=O)NC(=O)C2)c1	inactive	inactive	inactive	inactive	inactive	2.64 µM (active)	4.67 µM (active)		14.8 µM (active)	inactive	inactive	inactive		inactive	inactive	inactive	inactive	6.09 µM (active)	inactive	
O[C@H]1C=C2[C@H]3CN(Cc4cc5c(cc43)OCO5)[C@H]2C[C@@H]1O	inactive	inactive	inactive	inactive	inactive	6.62 µM (active)			13.2 µM (active)	inactive	inactive	inactive	inactive	inactive	inactive	inactive	inactive	38.4 µM (active)	inactive	
C/C(=C\[C@H](C)C(=O)/C=C/CC1CC(=O)NC(=O)C1)[C@@H]1OC(=O)CCCC/C=C/[C@H](O)[C@@H](O)[C@@H]1C	inactive	inactive	inactive	inactive	inactive	5.9 µM (active)	23.4 µM (active)		inactive	inactive	inactive	inactive	inactive	inactive	inactive	inactive	inactive	inactive	inactive	inactive
C=C1C[C@H]2O[C@@H]3[C@@H]4[C@H](CC[C@@](C)(O)[C@@H]42)[C@H](C)COC3(C)[C@@H](OC(=O)CCCCCCC)CC1=O (stereo partly specified)	inactive	inactive	inactive	inactive	inactive	5.9 µM (active)			inactive	inactive		inactive	inactive	inactive	inactive			48.4 µM (active)	inactive	
COc1cc(C2C3=C(Cc4cc5c(cc42)OCO5)C(=O)OC3)cc(OC)c1OC (stereo unspecified)	inactive	inactive	inactive	inactive	inactive	0.0935 µM (active)	inactive		0.117 µM (active)	inactive	inactive	inactive	inactive	inactive	inactive	inactive	inactive	inactive	inactive	0.186 µM (active)
CC[C@@H](c1cc(OC)c(OC)cc1OC)[C@H](C)[C@@H](/C(C)=C/c1cc(OC)c(OC)cc1OC)c1cc(OC)c(OC)cc1OC	inactive	inactive	inactive		inactive	inactive	13.2 µM (active)	inactive	inactive	inactive	inactive	inactive	inactive	inactive	inactive	inactive	23.4 µM (active) and 20.9 µM (active)	inactive	inactive	inactive
CO[C@@H]1[C@H](O)[C@@H](C)O[C@@H](OC[C@@H]2C(C)OC(=O)/C=C/[C@H](C)C(O[C@@H]3O[C@H](C)CC4(OC(=O)O[C@@H]4C)C3O)[C@@H](C)CC(C)C(=O)/C=C/[C@H]3OC23)[C@@H]1OC (stereo partly specified)	inactive		inactive	inactive	inactive	16.6 µM (active)	16.6 µM (active)	13.2 µM (active)	20.9 µM (active)	inactive	inactive	inactive	inactive	inactive	inactive	inactive	inactive	inactive	inactive	inactive
C/C(=C\[C@H](C)C(=O)C[C@H](O)CC1CC(=O)NC(=O)C1)[C@@H]1OC(=O)CCCC/C=C/[C@@H](O)C[C@@H]1C	inactive	inactive	inactive	inactive	inactive	2.96 µM (active)	7.41 µM (active)		14.8 µM (active)	inactive	inactive	inactive	inactive	inactive	inactive		inactive	9.65 µM (active)	inactive	
CC[C@H]1[C@@H](C)[C@@H](c2cc(OC)c(OC)cc2OC)[C@H](C)[C@@H](c2cc(OC)c(OC)cc2OC)[C@@]12C=C(OC)C(=O)C=C2OC	inactive	inactive			inactive			inactive	inactive	inactive	inactive	inactive		inactive	inactive				inactive	
C=C1C(=O)O[C@H]2[C@H]1CCC(C)=C1CC[C@@](C)(O)[C@@H]12	inactive	inactive	inactive	inactive	inactive	16.6 µM (active)			inactive	inactive		inactive	27.3 µM (active)	inactive	inactive	inactive		34.3 µM (active)	inactive	inactive
CC(C)[C@@H]1CC(=O)c2coc3c2[C@H]1C[C@@H](C)C3=O	inactive	inactive	inactive	inactive	inactive	inactive	inactive	inactive	inactive	inactive	inactive	inactive	inactive	inactive	inactive	inactive		inactive	inactive	
